Laboratory results from article PMC5836133, “The intracellular immune receptor Rx1 regulates the DNA-binding activity of a Golden2-like transcription factor”.
Whole data set: some 16,000 sequences, median “e-score” near -0.044, cut for the highest 2% near 0.38. This excerpt belongs to a sample that is enriched for the highest values.

Target: T1, GST-NbGlk1(82-244) (Nicotiana benthamiana)
T1 chain: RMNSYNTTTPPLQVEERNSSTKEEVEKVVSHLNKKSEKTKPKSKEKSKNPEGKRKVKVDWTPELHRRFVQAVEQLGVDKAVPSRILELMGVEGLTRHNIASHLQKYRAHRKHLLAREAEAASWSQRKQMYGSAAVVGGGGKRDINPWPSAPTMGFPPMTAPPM
Experiment: protein-binding microarray; NbGlk1 is a Golden2-like transcription factor of Nicotiana benthamiana; high values mean tight binding
Conditions: protein: recombinant; tags: GST (pTH6838); dsDNA, one strand shown

| Sequence | binding signal [E-score] |
| --- | --- |
| ATTCTAAA | 0.221 ± 0.0153 |
| ATTCTGTG | 0.25 ± 0.0953 |
| CAATCTCG | 0.404 ± 0.00662 |
| ATATTCAC | 0.208 ± 0.132 |
| ATCCACCC | 0.255 ± 0.0461 |
| AATATCTA | 0.402 ± 0.018 |
| AGAGATCG | 0.303 ± 0.0386 |
| ACAAATCG | 0.297 ± 0.0369 |
| CAATCTAC | 0.341 ± 0.0196 |
| ATTTCCGC | 0.333 ± 0.0224 |
| AAATCAGC | 0.363 ± 0.0041 |
| ATTGCCCC | 0.205 ± 0.0299 |
| AAAGATCC | 0.292 ± 0.0246 |
| AATCGATT | 0.353 ± 0.0155 |
| AGAAGATC | 0.383 ± 0.0277 |
| AATCTCGG | 0.429 ± 0.00874 |
| ATCTATGG | 0.205 ± 0.011 |
| ATCCTAAC | 0.254 ± 0.069 |
| ATTTGTAC | 0.228 ± 0.0254 |
| CAAATCAA | 0.228 ± 0.037 |
| ATCTGTGA | 0.344 ± 0.0977 |
| ATTTTGCG | 0.293 ± 0.0239 |
| CAATCCTG | 0.3281 ± 0.00274 |
| AATCTTCT | 0.41 ± 0.0267 |
| ATCCAGTG | 0.221 ± 0.123 |

| Sequence | binding signal [E-score] |
| --- | --- |
| AAGGATTA | 0.278 ± 0.0334 |
| ATCCTAGC | 0.237 ± 0.018 |
| AGATTCAT | 0.24 ± 0.0201 |
| ACGGGAAT | 0.324 ± 0.00778 |
| ATATTGAG | 0.214 ± 0.00643 |
| CAGATTCC | 0.473 ± 0.0158 |
| AAGAATCG | 0.374 ± 0.0323 |
| ATCTTTTC | 0.289 ± 0.0307 |
| AGATACCT | 0.216 ± 0.0648 |
| ATCCAGAA | 0.288 ± 0.0705 |
| CAATCCTC | 0.269 ± 0.0948 |
| AATCCATA | 0.3787 ± 0.000904 |
| AATCATGA | 0.254 ± 0.0429 |
| AACGTATC | 0.322 ± 0.0281 |
| CAAGATTC | 0.406 ± 0.00476 |
| AAGGATAT | 0.387 ± 0.00749 |
| ATCACGAT | 0.29 ± 0.0315 |
| AGGATATG | 0.301 ± 0.025 |
| AACTAGAT | 0.208 ± 0.0834 |
| AGATATAG | 0.225 ± 0.0489 |
| AGGCAATC | 0.417 ± 0.0072 |
| ATATCTAC | 0.392 ± 0.0225 |
| ATCCCAGA | 0.276 ± 0.00637 |
| CAATCGAA | 0.202 ± 0.113 |
| AAAATCGG | 0.363 ± 0.0144 |

| Sequence | binding signal [E-score] |
| --- | --- |
| ATTTAAAG | 0.222 ± 0.0214 |
| ATCCGTTA | 0.315 ± 0.0322 |
| AATCTGAG | 0.415 ± 0.0436 |
| ATTTTCGG | 0.237 ± 0.0617 |
| AATCTTAC | 0.375 ± 0.0424 |
| ATTTCGTG | 0.367 ± 0.0218 |
| ATCCCAAG | 0.206 ± 0.0761 |
| AGAAATCT | 0.465 ± 0.00635 |
| AGGAGATC | 0.382 ± 0.00924 |
| CAATCCGC | 0.305 ± 0.107 |
| AATCCGTG | 0.322 ± 0.0593 |
| ATAAGATC | 0.33 ± 0.000581 |
| ATCTCTGA | 0.269 ± 0.143 |
| AGTGATAT | 0.298 ± 0.0207 |
| ATGGATAC | 0.25 ± 0.0455 |
| ATATTCGG | 0.228 ± 0.0147 |
| ATATGGAA | 0.219 ± 0.0165 |
| ATACGCGC | 0.223 ± 0.0538 |
| ATTTCGTC | 0.303 ± 0.0104 |
| ATTGCGAC | 0.346 ± 0.0296 |
| AGGAGATA | 0.228 ± 0.0512 |
| AATCACTG | 0.269 ± 0.00608 |
| ATTCGCAG | 0.292 ± 0.0538 |
| AATAGGAT | 0.218 ± 0.15 |
| ATTTCATA | 0.353 ± 0.0105 |

| Sequence | binding signal [E-score] |
| --- | --- |
| AAAGTAAT | 0.215 ± 0.0195 |
| AATCAGTG | 0.266 ± 0.0198 |
| CAATCCAC | 0.328 ± 0.0614 |
| AATCCCGC | 0.335 ± 0.0716 |
| AATCCATG | 0.381 ± 0.0124 |
| ATGATCTC | 0.237 ± 0.0252 |
| ATCTGAAT | 0.319 ± 0.0412 |
| ATCTTAGC | 0.246 ± 0.0788 |
| ATTCTTGG | 0.242 ± 0.0219 |
| ATCTCAAG | 0.256 ± 0.0583 |
| ATAAAGAT | 0.279 ± 0.0792 |
| AAAATCTA | 0.4582 ± 0.0038 |
| ATCGCTTC | 0.206 ± 0.0242 |
| ACCGGATA | 0.262 ± 0.0765 |
| AATCCTAG | 0.388 ± 0.0422 |
| ATCTCCTG | 0.3116 ± 0.00208 |
| AATATTCG | 0.258 ± 0.049 |
| ATAATCCA | 0.354 ± 0.0347 |
| ATTCTAGA | 0.2 ± 0.0443 |
| AGGATTCG | 0.352 ± 0.0252 |
| AGAATTTC | 0.267 ± 0.0165 |
| ATATCGTG | 0.348 ± 0.0162 |
| AATATATC | 0.311 ± 0.00568 |
| AATCACGT | 0.304 ± 0.0574 |
| AATAGATC | 0.247 ± 0.0558 |

| Sequence | binding signal [E-score] |
| --- | --- |
| ATATTGTC | 0.261 ± 0.0163 |
| ACTGCAAT | 0.211 ± 0.0632 |
| ATATTTTC | 0.363 ± 0.0153 |
| ACGTAATC | 0.4759 ± 0.00151 |
| ATGAGATC | 0.369 ± 0.0039 |
| ATATCACC | 0.277 ± 0.0211 |
| ATCTGTTC | 0.214 ± 0.0509 |
| ACGGAATC | 0.453 ± 0.0108 |
| AAGGATTG | 0.247 ± 0.0253 |
| AATTTCAT | 0.238 ± 0.0823 |
| ACGATTCC | 0.4 ± 0.0168 |
| AGAATATC | 0.4346 ± 0.00342 |
| AATGCGAT | 0.246 ± 0.145 |
| ATATCACA | 0.369 ± 0.031 |
| ATCTTCCG | 0.316 ± 0.0643 |
| AATATACA | 0.21 ± 0.00993 |
| AATATATA | 0.27 ± 0.0135 |
| ATTTGCGA | 0.294 ± 0.051 |
| ATCCGGTA | 0.286 ± 0.0898 |
| AAGAGATC | 0.377 ± 0.0169 |
| ATTCCAAG | 0.205 ± 0.0718 |
| ATTCTTGA | 0.221 ± 0.0445 |
| AATCTGAA | 0.444 ± 0.0239 |
| ATCGCGTC | 0.285 ± 0.0397 |
| AAATCTCG | 0.4626 ± 0.00233 |

| Sequence | binding signal [E-score] |
| --- | --- |
| ATCAGAAG | 0.24 ± 0.0447 |
| ATTATTCC | 0.252 ± 0.0429 |
| ATCAGAAT | 0.275 ± 0.0769 |
| ATTGCACG | 0.251 ± 0.046 |
| ATTGCGGG | 0.26 ± 0.0952 |
| CAGATACG | 0.391 ± 0.0206 |
| ATATCCTG | 0.373 ± 0.0434 |
| AATCAGCA | 0.322 ± 0.0337 |
| AGGAAATA | 0.239 ± 0.0792 |
| AATATCAA | 0.322 ± 0.0489 |
| AATTCCCG | 0.27 ± 0.108 |
| AATCCGCC | 0.372 ± 0.0634 |
| AACGATAT | 0.29 ± 0.015 |
| ATCTGGAG | 0.225 ± 0.0674 |
| ATTGCGTG | 0.388 ± 0.00526 |
| ATAACGAT | 0.216 ± 0.0183 |
| AATCTCAA | 0.421 ± 0.0141 |
| AACGAGAT | 0.309 ± 0.0377 |
| ATATCAGG | 0.305 ± 0.00775 |
| ATAAAATC | 0.409 ± 0.00541 |
| CAATCTGG | 0.4139 ± 0.000981 |
| ATATATAT | 0.244 ± 0.0459 |
| CAAATACG | 0.225 ± 0.0583 |
| AATCATCT | 0.205 ± 0.0194 |
| AATCCGGT | 0.393 ± 0.0261 |

| Sequence | binding signal [E-score] |
| --- | --- |
| AGCAAATC | 0.4187 ± 0.000896 |
| ACGGATTA | 0.312 ± 0.00583 |
| AATATCCT | 0.389 ± 0.005 |
| ATTCTCGA | 0.308 ± 0.0153 |
| AGCGCAAT | 0.303 ± 0.0261 |
| ATTTCATC | 0.269 ± 0.0106 |
| ATGATATC | 0.4224 ± 0.000678 |
| AATCTATA | 0.402 ± 0.0321 |
| AATTTTCA | 0.228 ± 0.0322 |
| ACTGATAC | 0.204 ± 0.0454 |
| ATTTAGAA | 0.279 ± 0.0333 |
| AATCCACT | 0.364 ± 0.0439 |
| ATATCAAC | 0.287 ± 0.0867 |
| AATCTAAG | 0.402 ± 0.0258 |
| AGAGATTA | 0.298 ± 0.025 |
| ATCTCGGA | 0.36 ± 0.00407 |
| ATATCTCA | 0.3895 ± 0.00167 |
| CACAATCG | 0.268 ± 0.00572 |
| ACTGGAAT | 0.256 ± 0.0159 |
| ACAATATA | 0.206 ± 0.0382 |
| ACGATCTC | 0.295 ± 0.0231 |
| ATCTCTGC | 0.311 ± 0.0301 |
| ATAGATAT | 0.394 ± 0.0151 |
